# What was measured:
# Assay in all cases: DAPPL (digital affinity profiling via proximity ligation, sequencing); 10 mM Tris-HCl pH 7.5, 50 mM NaCl, 1 mM DTT, 4% glycerol, room temperature, 30 min; GST-TFs on glutathione beads, 16-mer random dsDNA library, 0.1% formaldehyde crosslink after washing; high values mean tight binding
# FEV = biological target: T1, FEV (Homo sapiens, UniProt Q99581 1-238); conditions: protein: recombinant; tags: N-terminal GST; dsDNA, one strand shown
# T1 sequence: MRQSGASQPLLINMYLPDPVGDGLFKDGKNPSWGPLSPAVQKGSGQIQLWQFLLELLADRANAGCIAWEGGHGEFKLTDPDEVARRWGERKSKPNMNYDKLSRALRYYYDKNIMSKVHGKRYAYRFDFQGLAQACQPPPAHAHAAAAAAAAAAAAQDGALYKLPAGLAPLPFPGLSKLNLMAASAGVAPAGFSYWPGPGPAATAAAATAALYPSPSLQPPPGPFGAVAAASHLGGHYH
# Procedure, shortened: (§1)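 Human transcription factors fused to GST were expressed in yeast, captured on glutathione beads, given DNA barcodes and pooled with a GST-only negative control. Pools were incubated with 200 nmole of a 16-mer random double-stranded DNA library in Tris/NaCl/DTT/glycerol buffer at room temperature for 30 min. They were then washed, crosslinked with 0.1% formaldehyde, proximity-ligated (BsaI/T4 ligase, 1 h, 37 °C), PCR-amplified and sequenced on an Illumina NextSeq500. Binding signal is each 6-mer's read frequency for a factor divided by its frequency for the GST control.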
# ETV5 = ETV5 (Homo sapiens, UniProt P41161 1-510); conditions: protein: recombinant; tags: N-terminal GST; dsDNA, one strand shown
# ETV5, sequence (P41161 whole entry): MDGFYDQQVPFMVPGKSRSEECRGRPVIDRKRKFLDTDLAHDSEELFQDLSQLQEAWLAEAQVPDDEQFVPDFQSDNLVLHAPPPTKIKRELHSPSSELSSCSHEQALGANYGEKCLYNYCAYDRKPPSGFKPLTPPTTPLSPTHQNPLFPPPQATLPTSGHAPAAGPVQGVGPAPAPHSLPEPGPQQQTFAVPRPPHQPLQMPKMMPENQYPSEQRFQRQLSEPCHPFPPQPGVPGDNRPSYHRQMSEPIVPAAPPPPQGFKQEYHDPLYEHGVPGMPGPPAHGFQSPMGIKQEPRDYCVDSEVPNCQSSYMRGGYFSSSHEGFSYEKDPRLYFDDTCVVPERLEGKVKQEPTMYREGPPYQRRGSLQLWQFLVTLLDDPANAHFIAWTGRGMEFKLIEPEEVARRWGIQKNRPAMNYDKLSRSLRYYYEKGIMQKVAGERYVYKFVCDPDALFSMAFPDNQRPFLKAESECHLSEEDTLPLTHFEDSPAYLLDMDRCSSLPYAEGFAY
# Procedure, shortened: as §1
# HSF1 = HSF1 (Homo sapiens, UniProt Q00613 1-529); conditions: protein: recombinant; tags: N-terminal GST; chain copies: 3; dsDNA, one strand shown
# HSF1, sequence (Q00613 whole entry): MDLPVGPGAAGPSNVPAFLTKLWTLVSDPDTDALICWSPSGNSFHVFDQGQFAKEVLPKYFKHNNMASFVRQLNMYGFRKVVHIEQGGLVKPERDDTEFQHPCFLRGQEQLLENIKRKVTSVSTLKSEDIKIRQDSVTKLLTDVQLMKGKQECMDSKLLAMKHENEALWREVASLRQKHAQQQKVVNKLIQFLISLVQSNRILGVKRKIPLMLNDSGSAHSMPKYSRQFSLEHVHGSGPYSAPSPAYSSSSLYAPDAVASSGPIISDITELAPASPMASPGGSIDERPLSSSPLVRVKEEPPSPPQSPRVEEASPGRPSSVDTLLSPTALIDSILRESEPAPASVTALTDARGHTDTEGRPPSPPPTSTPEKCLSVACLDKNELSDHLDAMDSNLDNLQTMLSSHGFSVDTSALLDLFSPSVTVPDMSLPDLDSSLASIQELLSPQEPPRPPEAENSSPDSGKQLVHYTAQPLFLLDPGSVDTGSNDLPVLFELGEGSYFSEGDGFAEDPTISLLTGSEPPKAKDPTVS
# Procedure, shortened: as §1
# SPIC = biological target: T2, SPIC (Homo sapiens, UniProt Q8N5J4 1-248); conditions: protein: recombinant; tags: N-terminal GST; dsDNA, one strand shown
# T2 sequence: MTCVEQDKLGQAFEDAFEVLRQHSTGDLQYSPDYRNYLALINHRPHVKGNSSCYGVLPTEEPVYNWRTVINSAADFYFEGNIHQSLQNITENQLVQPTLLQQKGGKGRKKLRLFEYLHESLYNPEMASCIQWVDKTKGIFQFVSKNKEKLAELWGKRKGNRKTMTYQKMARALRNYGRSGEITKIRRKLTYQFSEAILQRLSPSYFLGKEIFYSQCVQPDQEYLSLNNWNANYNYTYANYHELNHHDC
# Procedure, shortened: as §1
# ELF4 = ELF4 (Homo sapiens, UniProt Q99607 1-663); conditions: protein: recombinant; tags: N-terminal GST; dsDNA, one strand shown
# ELF4, sequence (Q99607 whole entry): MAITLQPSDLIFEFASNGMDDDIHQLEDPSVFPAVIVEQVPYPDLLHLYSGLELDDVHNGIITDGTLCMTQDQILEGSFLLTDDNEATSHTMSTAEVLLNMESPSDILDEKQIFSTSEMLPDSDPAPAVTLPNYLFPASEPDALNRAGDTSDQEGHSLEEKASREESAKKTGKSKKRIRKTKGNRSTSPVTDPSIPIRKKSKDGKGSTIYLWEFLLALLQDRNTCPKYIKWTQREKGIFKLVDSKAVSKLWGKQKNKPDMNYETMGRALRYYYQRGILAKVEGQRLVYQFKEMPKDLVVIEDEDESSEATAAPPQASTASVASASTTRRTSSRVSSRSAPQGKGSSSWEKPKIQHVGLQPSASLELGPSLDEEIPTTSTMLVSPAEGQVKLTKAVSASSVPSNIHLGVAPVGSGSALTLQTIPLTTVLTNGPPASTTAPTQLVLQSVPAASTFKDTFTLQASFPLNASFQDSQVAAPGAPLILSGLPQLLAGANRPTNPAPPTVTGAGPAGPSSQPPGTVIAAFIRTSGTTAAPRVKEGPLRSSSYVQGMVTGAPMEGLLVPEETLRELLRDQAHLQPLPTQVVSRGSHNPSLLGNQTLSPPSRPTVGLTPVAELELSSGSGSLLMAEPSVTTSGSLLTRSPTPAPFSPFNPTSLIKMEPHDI
# Procedure, shortened: as §1
# ELK4 = biological target: T3, ELK4 (Homo sapiens, UniProt P28324-2 1-405); conditions: protein: recombinant; tags: N-terminal GST; dsDNA, one strand shown
# T3 sequence: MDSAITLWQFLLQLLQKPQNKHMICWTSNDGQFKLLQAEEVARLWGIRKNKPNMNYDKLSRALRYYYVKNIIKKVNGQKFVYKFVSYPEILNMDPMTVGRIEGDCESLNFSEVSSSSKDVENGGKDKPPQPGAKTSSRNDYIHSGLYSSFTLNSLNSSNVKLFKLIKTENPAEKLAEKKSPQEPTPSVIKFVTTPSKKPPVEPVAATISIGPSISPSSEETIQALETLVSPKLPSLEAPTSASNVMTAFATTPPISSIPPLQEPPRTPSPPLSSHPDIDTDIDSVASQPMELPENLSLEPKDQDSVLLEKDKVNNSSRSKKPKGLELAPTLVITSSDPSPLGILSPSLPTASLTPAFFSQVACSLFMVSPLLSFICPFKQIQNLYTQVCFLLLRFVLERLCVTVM
# Procedure, shortened: as §1
# ETV2 = biological target: T4, ETV2 (Homo sapiens, UniProt O00321 1-342); conditions: protein: recombinant; tags: N-terminal GST; dsDNA, one strand shown
# T4 sequence: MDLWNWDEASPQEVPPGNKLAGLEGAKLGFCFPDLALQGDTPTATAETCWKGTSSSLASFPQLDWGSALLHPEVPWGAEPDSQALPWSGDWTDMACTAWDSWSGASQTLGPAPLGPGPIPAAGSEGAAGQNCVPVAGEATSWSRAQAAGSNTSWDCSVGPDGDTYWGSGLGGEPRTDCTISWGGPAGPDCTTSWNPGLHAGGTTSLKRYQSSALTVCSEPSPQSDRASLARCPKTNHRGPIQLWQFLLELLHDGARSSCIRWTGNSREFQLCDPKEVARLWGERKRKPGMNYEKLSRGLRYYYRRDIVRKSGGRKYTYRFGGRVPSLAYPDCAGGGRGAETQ
# Procedure, shortened: as §1
# ELF3 = biological target: T5, ELF3 (Homo sapiens, UniProt P78545 1-371); conditions: protein: recombinant; tags: N-terminal GST; dsDNA, one strand shown
# T5 sequence: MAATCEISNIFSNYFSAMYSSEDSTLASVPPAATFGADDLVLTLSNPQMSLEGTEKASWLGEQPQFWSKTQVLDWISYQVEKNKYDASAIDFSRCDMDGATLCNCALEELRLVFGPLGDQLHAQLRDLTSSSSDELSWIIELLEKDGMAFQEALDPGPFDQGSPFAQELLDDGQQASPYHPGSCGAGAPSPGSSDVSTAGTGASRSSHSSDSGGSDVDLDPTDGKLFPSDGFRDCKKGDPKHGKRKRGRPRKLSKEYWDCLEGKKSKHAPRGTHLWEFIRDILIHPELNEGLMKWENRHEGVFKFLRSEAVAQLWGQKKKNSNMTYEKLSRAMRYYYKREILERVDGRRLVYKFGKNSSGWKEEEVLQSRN
# Procedure, shortened: as §1
# CRX = CRX (Homo sapiens, UniProt O43186 1-299); conditions: protein: recombinant; tags: N-terminal GST; dsDNA, one strand shown
# CRX, sequence (O43186 whole entry): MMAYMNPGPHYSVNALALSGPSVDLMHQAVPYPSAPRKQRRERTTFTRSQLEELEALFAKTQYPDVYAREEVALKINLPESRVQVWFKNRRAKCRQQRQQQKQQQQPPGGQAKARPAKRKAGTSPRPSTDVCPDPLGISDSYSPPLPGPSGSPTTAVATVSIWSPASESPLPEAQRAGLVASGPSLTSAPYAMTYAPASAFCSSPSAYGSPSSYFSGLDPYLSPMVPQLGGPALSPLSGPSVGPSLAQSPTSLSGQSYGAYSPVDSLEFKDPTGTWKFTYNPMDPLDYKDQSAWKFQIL
# Procedure, shortened: as §1
sequence,measurement,setting,value
GTTCTC,binding signal,FEV,"1.32 fold enrichment (6-mer frequency, TF over GST control)"
same,binding signal,ETV5,"1.32 fold enrichment (6-mer frequency, TF over GST control)"
same,binding signal,HSF1,"2.29 fold enrichment (6-mer frequency, TF over GST control)"
same,binding signal,SPIC,"1.36 fold enrichment (6-mer frequency, TF over GST control)"
same,binding signal,ELF4,"1.28 fold enrichment (6-mer frequency, TF over GST control)"
same,binding signal,ELK4,"1.27 fold enrichment (6-mer frequency, TF over GST control)"
same,binding signal,ETV2,"1.33 fold enrichment (6-mer frequency, TF over GST control)"
same,binding signal,ELF3,"1.3 fold enrichment (6-mer frequency, TF over GST control)"
same,binding signal,CRX,"1.28 fold enrichment (6-mer frequency, TF over GST control)"

# Source: PMC7862700, “An all-to-all approach to the identification of sequence-specific readers for epigenetic DNA modifications on cytosine”
